# VACV Venus inh – vaccinia inhibition (Venus reporter) | Vaccinia virus Venus reporter expression, fluorescence | Potency, µM (highest dose often 36.5 µM), most hits filed as inhibitors | AID 720580 | hit rate 0.46% among 330,000; calls by dose curve; tested in A549 cells; also: nearly all actives have a fitted effect of over 30% in size
# AmpC inh detg – inhibitors of E. coli AmpC beta-lactamase with detergent. hit rate 0.041% among 370,000. Potency, µM (highest dose often 114 µM), usual class: inhibitors. AID 485294. P00811. AmpC hydrolysis of nitrocefin, absorbance 480 nm, 0.01% Triton; also: nearly all actives have a fitted effect of over 25% in size
# Target sequence (P00811 whole entry, looked up): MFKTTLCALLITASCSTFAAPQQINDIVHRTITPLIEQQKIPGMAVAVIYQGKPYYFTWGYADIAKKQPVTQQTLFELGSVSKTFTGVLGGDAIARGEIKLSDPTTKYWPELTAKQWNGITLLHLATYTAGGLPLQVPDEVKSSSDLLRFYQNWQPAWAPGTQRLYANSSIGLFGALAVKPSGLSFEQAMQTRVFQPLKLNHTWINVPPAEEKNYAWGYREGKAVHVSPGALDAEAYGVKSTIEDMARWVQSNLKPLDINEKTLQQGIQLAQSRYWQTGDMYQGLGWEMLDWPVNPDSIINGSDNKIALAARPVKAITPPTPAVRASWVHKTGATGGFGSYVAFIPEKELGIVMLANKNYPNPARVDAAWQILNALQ
#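 AmpC (5.3 nM in the dispensed reagent) in 20 mM phosphate pH 7.0 with 0.01% (detergent screen) or 0.0001% Triton X-100 was preincubated with compounds for 15 min at room temperature. Nitrocefin was then added from an 800 uM solution, and hydrolysis was followed at 480 nm.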
# AmpC no deterg – AmpC beta-lactamase inhibition without detergent. AmpC nitrocefin hydrolysis, absorbance 480 nm, 0.0001% Triton. Potency, µM (doses to about 57.1 µM), actives largely listed as inhibitors. hit rate 0.52% among 330,000. P00811; also: nearly all actives have a fitted effect of over 20% in size
#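 AmpC (5.3 nM in the dispensed reagent) in 20 mM phosphate pH 7.0 with 0.01% (detergent screen) or 0.0001% Triton X-100 was preincubated with compounds for 15 min at room temperature. Nitrocefin was then added from an 800 uM solution, and hydrolysis was followed at 480 nm.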
# SARS PLP yeast – blocks SARS-CoV papain-like protease in a yeast assay. S. cerevisiae expressing SARS-CoV PLpro, growth rescue. Potency, µM (top dose mostly 32.9 µM), hits mostly activators. hit rate 0.19% among 330,000; calls by dose curve; also: nearly all actives have a fitted effect of over 55% in size
# VACV mCherry inh – vaccinia inhibition (mCherry reporter); Vaccinia virus mCherry reporter infection, fluorescence; Potency, µM (series often up to 36.5 µM), actives largely listed as inhibitors; hit rate 0.63% among 310,000; calls by dose curve; tested in A549 cells; also: nearly all actives have a fitted effect of over 35% in size
# A number is an active result; 0 = inactive; ? = inconclusive; - = no result given; ! = a repeat was not active; [ ] = another dose, or the depositor's remark. Hits are enriched below; roughly 1.3% of the tested compounds scored in any of these assays. Unless noted, calls follow the shape of the dose curve; as a rule, active = well fitted curve in the direction sought with a large enough effect; inconclusive = small, poorly fitted or top-dose-only effect, or another doubt; inactive = no such curve, though single readings can be large; an effect the other way counts as inactive or inconclusive.
SMILES,VACV Venus inh,AmpC inh detg,AmpC no deterg,SARS PLP yeast,VACV mCherry inh
Cc1ccccc1OCc1nnc(SCc2cc(=O)[nH]c3ccccc23)n1-c1ccccc1,?,0,0,0,?
Cc1cc(=O)n(-c2ccccc2)n1C,?,-,0,0,5µM!
COC(CNC(=O)c1ccc(CS(=O)(=O)c2ccc(C)cc2)o1)OC,0,0,0,0,0
COc1ccc(-c2n[nH]c(=S)n2Cc2ccccc2)cc1,0,?,0,0,0
COc1ccccc1NC(=O)c1ccc(NS(=O)(=O)c2cccc3cccnc23)cc1,0,0,7.94µM,0,?
CC(C)c1cc(C(=O)NNC(=S)NC2CCCCC2)cs1,0,0,14.1µM,0,0
CN(c1ccc(F)cc1)S(=O)(=O)N1CCCC(C(=O)NCc2cccc(Br)c2)C1 (configuration not stated),0,0,-,-,0
Cc1cc(C)c(NC(=O)CSc2nc(COc3ccccc3)nc3ccccc23)c(C)c1,?,0,0,0,11µM
O=C(OCn1ncc(Br)c(Br)c1=O)c1ccc(F)cc1,10µM,0,0,0,11µM
Cc1ccc2c(c1)-c1c(cnn1CC(=O)NC(C)CCc1ccco1)CO2 (configuration not stated),0,?,0,0,0
Cc1nnsc1C(=O)N/N=C/c1ccccc1,0,0,0,0,0
COc1ccccc1-c1ccnc(-n2ncc(C(=O)N(C)C(C)c3nc(C)cs3)c2C2CC2)n1 (configuration not stated),0,-,-,-,0
CCc1cc(C(=O)NNC(=S)NC2CCCCC2)cs1,-,0,?,0,-
O=S(=O)(CCN1CCOCC1)c1ccc(Cl)cc1,?,-,-,-,0
COc1ccc(CCNC(=O)CSc2n[nH]c(N)n2)cc1,0,100µM,0,0,?
CCOc1ccc(NC(=O)C(C)Sc2nnc(C)n2C)cc1 (configuration not stated),0,?,3.55µM,0,0
Nc1nc(Cl)nc2c1ncn2C1CC(O)C(CO)O1 (configuration not stated),?,0,0,-,2.5µM
CC1(C)CCC(=NNC(N)=S)CC1,?,-,-,-,11.2µM
CC(=O)NC(c1ccco1)c1cc(Cl)c2cccnc2c1O (configuration not stated),-,?,0,0,-
O=C(OCn1ncc(Br)c(Br)c1=O)c1ccccc1Cl,?,0,0,0,?
COc1ccc(CNC(=O)c2cnn(-c3ncc4c(n3)-c3ccccc3CC4)c2C)cc1OC,0,-,-,-,0
Cc1cc2c(C(C)C)c(O)c(O)c(C=O)c2c(O)c1-c1c(C)cc2c(C(C)C)c(O)c(O)c(C=O)c2c1O,4µM,0,0,10µM,4.5µM
CC1CN(CC(=O)NCC2(N3CCOCC3)CCCC2)Cc2cc(Cl)ccc2O1 (configuration not stated),0,-,-,-,0
CCCCN(CC)CCNC(=S)Nc1ccc2nc(N3CCN(C)CC3)cc(C)c2c1,?,0,0,0,12.6µM
CCOC(=O)C1CCCN(c2c(NCCc3ccc(C)cc3)c(=O)c2=O)C1 (configuration not stated),0,0,0,0,0
SMILES,VACV Venus inh,AmpC inh detg,AmpC no deterg,SARS PLP yeast,VACV mCherry inh
CCn1c(=O)cc(OCC(=O)Nc2nc(C)cs2)c2ccccc21,0,0,50.1µM,0,0
Cc1ccc(-c2nnc(Sc3nc4ccccc4o3)c3ccccc23)cc1,10µM,0,0,0,10µM
O=c1[nH]c(=O)n(CCC2=CCCCC2)c(O)c1/C=N/Nc1cccc2ccccc12,0,0,28.2µM,0,?
O=C(N/N=C/c1ccccc1O)C(=O)N1CCCCCC1,0,0,0,0,7.9µM
CCN(CC)CCCNC(=O)c1ccc2nc(N3CCCCC3)sc2c1,0,0,-,-,0
CN1CCCN(C(=O)[C@@H]2C[C@@H](Sc3nc4ccccc4[nH]3)CN2Cc2ccc(-c3ccccc3)cc2)CC1,0,-,-,-,0
Cc1cc(-c2ccnc(-n3ncc(C(=O)NCCc4cccnc4)c3C)n2)c(C)s1,0,-,-,-,0
CCN(CC)S(=O)(=O)c1ccc(N/N=C/c2cccnc2)nc1,-,0,0,0,-
